# Inconclusive results are not listed. Active and inactive are the calls of the source.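 How the source made its calls, unless noted: active means inhibition over a set limit, the all-compound mean plus 3 SD, in both replicate runs; inconclusive means over that limit in just one replicate run; inactive means at or under that limit in both runs.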
# Key:
# [1] = OD615 S. cerevisiae growth inhibition, permissive medium, pilot counter-assay, permissive growth control for S. cerevisiae lifespan shortening project (AID 705;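 active means growth inhibition above 25% in both replicates, a cutoff set 3 SD above the mean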); details: OD615, 24 h, at 10 µM, stronger effect = higher value
# [2] = Restrictive medium S. cerevisiae growth inhibition, OD615, pilot screen of yeast lifespan reduction project, restrictive growth control (AID 706;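 active means growth inhibition above a set limit, 3 SD over mean compound inhibition, in both replicates, cut at about 43% in these data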;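 further: modified DeaD lifespan yeast strain shifted to restrictive glucose medium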); details: OD615, 48 h, at 10 µM, stronger effect = higher value
# [3] = viability gain of MRP-1-high H69AR cells under doxorubicin, pilot screen, MRP-1 activator project, CellTiter-Glo, duplicate (AID 807;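 active means viability increase at or above a cutoff of the median across tested compounds plus 3 SD, cut at about 8.5% in these data, passing the limit was not always enough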;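 further: compound pretreatment 18-22 h then 72 h combined with doxorubicin; 0% = doxorubicin alone and 100% = vehicle without doxorubicin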); details: H69AR viability with doxorubicin, CellTiter-Glo luminescence; at 10 µM; stronger effect = higher value
# [4] = growth suppression of beta-catenin knockout HCT116, pilot screen, human colon tumor cells (AID 823;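 active means cell viability at or below a set limit in both duplicate runs, the limit being the all-compound median minus 4 SD, cut at about 23% in these data, passing the limit was not always enough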;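 further: 0% = wells killed by 20 µM Hyamine and 100% = untreated DMSO cell wells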); details: CellTiter-Glo, 60 h, at 10 µM, stronger effect = lower value
# [5] = growth suppression of PTEN-deleted HCT116, pilot screen, cell-based, HCT116 clonal line, CellTiter-Glo (AID 824;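 active means viability at or below 27.92% in each of two runs, the all-compound median minus 4 SD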;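 further: 0% = 20 µM Hyamine control and 100% = vehicle cell control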); details: 60 h, at 10 µM, stronger effect = lower value
# [6] = inhibitors of the yeast RAM network, pilot screen, dse1pr::URA3 reporter, 5-FOA selection (AID 869);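 further: 0% = DMSO wells with no growth and 100% = 10 µM 1-NA-PP1 with full growth; RAM network block rescues cells from 5-FOA so hits raise OD615 growth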; details: S. cerevisiae dse1pr::URA3 5-FOA growth, OD615, 2 d, at 10 µM, stronger effect = higher value
# [7] = RAM signaling pathway blockade in yeast – S. cerevisiae, Pdr1DBD-CYC8 efflux-inhibited sensitized strain, primary screen (AID 1298;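 active means RAM network inhibition above 8.4% in each of two replicates, 3 SD over the compound average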;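 further: 0% = DMSO untreated cells without growth and 100% = 10 µM 1-NA-PP1 full growth; higher means more yeast growth rescued from 5-FOA killing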); details: S. cerevisiae cbk1-as DSE1-URA3 strain, 5-FOA growth OD615, 2 d; at 50 µM; stronger effect = higher value
# [8] = Recombinant Mtb pantothenate synthetase (PanC) inhibitors, coupled enzyme, confirmatory (AID 375; call rule not given here); details: coupled enzyme assay; measured here: coupling enzymes IC50 repeat trials unless noted
# [9] = target: Pantothenate synthetase (Mycobacterium tuberculosis (strain ATCC 25618 / H37Rv)) (UniProt P9WIL5); assay: as above; details: coupled enzyme assay; at 10 µM, stronger effect = higher value
# Chain of Pantothenate synthetase (Mycobacterium tuberculosis (strain ATCC 25618 / H37Rv)) (P9WIL5 whole entry, looked up): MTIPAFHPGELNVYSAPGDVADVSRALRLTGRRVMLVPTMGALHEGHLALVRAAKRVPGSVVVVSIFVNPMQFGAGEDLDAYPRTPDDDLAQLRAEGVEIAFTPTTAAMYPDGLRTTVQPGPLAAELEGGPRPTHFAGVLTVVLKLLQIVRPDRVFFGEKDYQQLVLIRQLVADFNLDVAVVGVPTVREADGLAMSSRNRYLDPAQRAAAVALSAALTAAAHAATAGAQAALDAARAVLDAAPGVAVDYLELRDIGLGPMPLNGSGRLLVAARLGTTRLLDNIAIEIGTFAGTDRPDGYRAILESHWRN
SMILES,growth inhibition [1],growth inhibition [2],viability increase [3],viability [4],viability [5],inhibition [6],RAM network inhibition [7],IC50 [8],outcome [9]
O=C(O)C1CSC(c2cccnc2)N1 (stereo unspecified),-3.98% (inactive),-8.32% (inactive),-1.05% (inactive),99.3% (inactive),106% (inactive),3.04% (inactive),2.35% (inactive),–,–
CCCCP(=O)(O)c1ccccc1,-5.46% (inactive),-11.7% (inactive),-0.51% (inactive),101% (inactive),95.4% (inactive),1.03% (inactive),3.03% (inactive),–,–
Nc1ccccc1C(=O)c1ccccc1,-0.69% (inactive),-1.46% (inactive),-1.42% (inactive),90.9% (inactive),88.7% (inactive),0.55% (inactive),2.5% (inactive),–,–
O=C1CCCC2=C1C(c1cccnc1)Nc1ccccc1N2 (stereo unspecified),-12.3% (inactive),-2.74% (inactive),-1.06% (inactive),90.8% (inactive),99.2% (inactive),1.61% (inactive),4.54% (inactive),–,–
CN1CCN(CCC(C#N)(c2ccccc2)c2ccccc2)CC1,-19.9% (inactive),-7.5% (inactive),-2.94% (inactive),87% (inactive),–,1.81% (inactive),0.63% (inactive),–,–
Clc1cccc(CN2CCCCC2c2cccnc2)c1 (stereo unspecified),-8.37% (inactive),-2.08% (inactive),0.65% (inactive),81.9% (inactive),85.3% (inactive),1.16% (inactive),-0.74% (inactive),–,–
COc1ccc(OC)c(-c2cc(C(=O)Nc3cc(C)n(Cc4ccc(Cl)cc4)n3)no2)c1,–,–,–,–,–,–,–,> 100 µM,inactive
CN1CCN(c2ccc(NC(=O)C(C)(C)C)cc2)CC1,-17.9% (inactive),6% (inactive),-1.56% (inactive),94.8% (inactive),–,1.54% (inactive),5.29% (inactive),–,–
CCOc1ccc(-n2c(O)c(C=Nc3ccc(N4CCOCC4)cc3)c(=O)[nH]c2=O)cc1,-8.12% (inactive),-10.6% (inactive),-3.19% (inactive),97.8% (inactive),103% (inactive),0.445% (inactive),5.35% (inactive),–,–
CCOC(=O)C1CCN(/C=C2/C(=O)NC(=O)N(c3ccc(OCC)cc3)C2=O)CC1,-11.5% (inactive),-20.2% (inactive),1.62% (inactive),98% (inactive),97.5% (inactive),1.87% (inactive),1.16% (inactive),–,–
CC1(C)CN=C(Nc2ccc(F)c(F)c2)S1,-7.04% (inactive),-4.74% (inactive),0.98% (inactive),111% (inactive),101% (inactive),0.8% (inactive),6.13% (inactive),–,–
CCCOc1ccccc1C1SCC(=O)Nc2c1c(=O)[nH]n2C(C)CCC (stereo unspecified),-9.65% (inactive),-5.25% (inactive),1.02% (inactive),94% (inactive),–,1.6% (inactive),1.25% (inactive),–,–
COCCOC(=O)C1=C(N)OC(C)=C(C(=O)OC)C12C(=O)Nc1ccccc12 (stereo unspecified),-5.22% (inactive),-5.97% (inactive),-4.28% (inactive),–,93% (inactive),2.54% (inactive),3.95% (inactive),–,–
COc1cccc(N2C(=O)CC(=O)NC2=O)c1,-5.82% (inactive),-6.37% (inactive),-0.55% (inactive),–,108% (inactive),1.5% (inactive),1.99% (inactive),–,–
CCCCCCn1c(=O)c(C(=O)Nc2ccncc2)c(O)c2ccccc21,93.5% (active),97.4% (active),-7.48% (inactive),–,–,-0.885% [strain carries analog-sensitive mutant Cbk1 kinase] (inactive),-1.58% (inactive),–,–
CC1(C)CC(n2[nH]c(=O)c3c2NC(=O)CSC3c2ccc(F)cc2)CCO1 (stereo unspecified),-12.3% (inactive),-25.8% (inactive),-2.67% (inactive),95.8% (inactive),–,-0.28% (inactive),4.89% (inactive),–,–
CCc1sc(C(=O)N2CCC3(CC2)OCCO3)cc1Br,-7.48% (inactive),-12.2% (inactive),-2% (inactive),–,100% (inactive),0.935% (inactive),1.59% (inactive),–,–
CCOC(=O)c1cncn1C(C)c1ccccc1 (stereo unspecified),-15.6% (inactive),1.2% (inactive),-2.02% (inactive),102% (inactive),–,0.145% (inactive),3.01% (inactive),–,–

# — PubChem BioAssay
